# Results as given in the supplement of paper PMC4022240.
# ± gives the standard deviation.
# T1: HaloTag-ATRX ADD domain (163-292)
# T1 chain: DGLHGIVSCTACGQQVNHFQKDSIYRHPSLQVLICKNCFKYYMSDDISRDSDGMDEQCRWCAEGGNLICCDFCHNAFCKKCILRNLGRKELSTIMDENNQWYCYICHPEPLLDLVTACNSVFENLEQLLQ
# What was measured:
# Assay in all cases: peptide microarray binding signal (635 nm), min-max normalized on array (fraction of array maximum); higher = stronger binding
# Conditions in all cases: peptide region: H4 16-28
# [1] = biological target: T1, HaloTag-ATRX ADD domain (163-292)
# Summary of the method: (§1)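 Histone 13-mer peptide–cellulose conjugates were printed in triplicate on nitrocellulose with a Cy3 tracer, then blocked overnight at 4°C. Arrays were probed for 1 h at 4°C with biotin-labelled HaloTag reader fusions (10 nM to 1 μM) plus streptavidin-Alexa Fluor 647, or with rabbit histone antibodies (1:10,000 to 1:2,000) plus anti-rabbit Alexa 647. An Axon GenePix 4000B scanned 635 nm for signal and 532 nm for misprints. Binding signal is the triplicate-spot mean intensity, min-max scaled per library.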
# [2] = biological target: HaloTag-ING2 PHD (mouse Ing2 200-280)
# Summary of the method: as §1
# [3] = biological target: anti-H3K4me3 antibody ab8580
# Summary of the method: as §1
# [4] = biological target: anti-H3K9me3 antibody ab8898
# Summary of the method: as §1
# [5] = peptide modifications: H4R19me2s H4K20me2, binder concentration: 1:2,000 dilution
# [6] = peptide modifications: H4R19me2s H4K20me2, binder concentration: 1:10,000 dilution
# [7] = peptide modifications: H4R19me2a H4K20ac, binder concentration: 1:2,000 dilution
# [8] = peptide modifications: H4R19me2a H4K20ac, binder concentration: 1:10,000 dilution
# [9] = peptide modifications: H4R19me2a H4K20me1, binder concentration: 1:2,000 dilution
# [10] = peptide modifications: H4R19me2a H4K20me1, binder concentration: 1:10,000 dilution
# [11] = peptide modifications: H4R19me1 H4K20me3, binder concentration: 1:2,000 dilution
# [12] = peptide modifications: H4R19me1 H4K20me3, binder concentration: 1:10,000 dilution
# [13] = peptide modifications: H4R23me2a, binder concentration: 1:2,000 dilution
# [14] = peptide modifications: H4R19me2a H4K20me3, binder concentration: 1:2,000 dilution
# [15] = peptide modifications: H4R19me2a H4K20me3, binder concentration: 1:10,000 dilution
# [16] = peptide modifications: H4R23me1, binder concentration: 1:2,000 dilution
# [17] = peptide modifications: H4R19me2a, binder concentration: 1:2,000 dilution
# [18] = peptide modifications: H4R19me2s H4K20me1, binder concentration: 1:2,000 dilution
# [19] = peptide modifications: H4R19me2s H4K20me1, binder concentration: 1:10,000 dilution
# [20] = peptide modifications: H4R23cit, binder concentration: 1:2,000 dilution
# [21] = peptide modifications: H4R23cit, binder concentration: 1:10,000 dilution
# [22] = peptide modifications: H4R19me1 H4K20me1, binder concentration: 1:2,000 dilution
# [23] = peptide modifications: H4R19me1 H4K20me1, binder concentration: 1:10,000 dilution
binder,measurement,setting,value
KRHRKVLRDNIQG [H4 16-28 K R H Rme2s Kme2 V L R D N I Q G],peptide microarray binding signal,"[1]; peptide modifications: H4R19me2s H4K20me2, binder concentration: 50 nM",0.003511 ± 2.9e-05
same,peptide microarray binding signal,"[1]; peptide modifications: H4R19me2s H4K20me2, binder concentration: 500 nM",0.00548 ± 0.00047
same,peptide microarray binding signal,"[2]; peptide modifications: H4R19me2s H4K20me2, binder concentration: 10 nM",0.00937 ± 0.00061
same,peptide microarray binding signal,"[2]; peptide modifications: H4R19me2s H4K20me2, binder concentration: 100 nM",0.0138 ± 0.0027
same,peptide microarray binding signal,[3]; [5],0.00208 ± 0.0003
same,peptide microarray binding signal,[3]; [6],0.00325 ± 0.00014
same,peptide microarray binding signal,[4]; [5],0.000966 ± 0.00022
same,peptide microarray binding signal,[4]; [6],0.00225 ± 0.00011
KRHRKVLRDNIQG [H4 16-28 K R H Rme2a Kac V L R D N I Q G],peptide microarray binding signal,"[1]; peptide modifications: H4R19me2a H4K20ac, binder concentration: 50 nM",0.003699 ± 3e-05
same,peptide microarray binding signal,"[1]; peptide modifications: H4R19me2a H4K20ac, binder concentration: 500 nM",0.006
same,peptide microarray binding signal,"[2]; peptide modifications: H4R19me2a H4K20ac, binder concentration: 10 nM",0.00871 ± 0.00039
same,peptide microarray binding signal,"[2]; peptide modifications: H4R19me2a H4K20ac, binder concentration: 100 nM",0.0218 ± 0.0012
same,peptide microarray binding signal,[3]; [7],0.000774 ± 2.5e-05
same,peptide microarray binding signal,[3]; [8],0.00171 ± 3.3e-05
same,peptide microarray binding signal,[4]; [7],0.0004379 ± 4.2e-06
same,peptide microarray binding signal,[4]; [8],0.001211 ± 1.2e-05
KRHRKVLRDNIQG [H4 16-28 K R H Rme2a Kme V L R D N I Q G],peptide microarray binding signal,"[1]; peptide modifications: H4R19me2a H4K20me1, binder concentration: 50 nM",0.00382 ± 5.3e-05
same,peptide microarray binding signal,"[1]; peptide modifications: H4R19me2a H4K20me1, binder concentration: 500 nM",0.008 ± 0.00032
same,peptide microarray binding signal,"[2]; peptide modifications: H4R19me2a H4K20me1, binder concentration: 10 nM",0.00782 ± 0.00021
same,peptide microarray binding signal,"[2]; peptide modifications: H4R19me2a H4K20me1, binder concentration: 100 nM",0.0127 ± 0.0032
same,peptide microarray binding signal,[3]; [9],0.0308 ± 0.032
same,peptide microarray binding signal,[3]; [10],0.00188 ± 8.8e-05
same,peptide microarray binding signal,[4]; [9],0.000966 ± 4.1e-05
same,peptide microarray binding signal,[4]; [10],0.0015 ± 4.4e-05
KRHRKVLRDNIQG [H4 16-28 K R H Rme Kme3 V L R D N I Q G],peptide microarray binding signal,"[1]; peptide modifications: H4R19me1 H4K20me3, binder concentration: 50 nM",0.0047 ± 0.00026
same,peptide microarray binding signal,"[1]; peptide modifications: H4R19me1 H4K20me3, binder concentration: 500 nM",0.00638 ± 0.00038
same,peptide microarray binding signal,"[2]; peptide modifications: H4R19me1 H4K20me3, binder concentration: 10 nM",0.0104 ± 0.00011
same,peptide microarray binding signal,"[2]; peptide modifications: H4R19me1 H4K20me3, binder concentration: 100 nM",0.0129 ± 0.00048
same,peptide microarray binding signal,[3]; [11],0.00636 ± 0.00079
same,peptide microarray binding signal,[3]; [12],0.00867 ± 0.00021
same,peptide microarray binding signal,[4]; [11],0.0157 ± 0.0041
same,peptide microarray binding signal,[4]; [12],0.00871 ± 0.00013
KRHRKVLRDNIQG [H4 16-28 K R H R K V L Rme2a D N I Q G],peptide microarray binding signal,"[1]; peptide modifications: H4R23me2a, binder concentration: 500 nM",0.0285 ± 0.039
same,peptide microarray binding signal,"[2]; peptide modifications: H4R23me2a, binder concentration: 100 nM",0.000425 ± 4.9e-06
same,peptide microarray binding signal,[3]; [13],7.55e-05 ± 8.5e-07
same,peptide microarray binding signal,[4]; [13],0
KRHRKVLRDNIQG [H4 16-28 K R H Rme2a Kme3 V L R D N I Q G],peptide microarray binding signal,"[1]; peptide modifications: H4R19me2a H4K20me3, binder concentration: 50 nM",0.0152 ± 0.00067
same,peptide microarray binding signal,"[1]; peptide modifications: H4R19me2a H4K20me3, binder concentration: 500 nM",0.0166 ± 0.00049
same,peptide microarray binding signal,"[2]; peptide modifications: H4R19me2a H4K20me3, binder concentration: 10 nM",0.0209 ± 0.00068
same,peptide microarray binding signal,"[2]; peptide modifications: H4R19me2a H4K20me3, binder concentration: 100 nM",0.0392 ± 0.009
same,peptide microarray binding signal,[3]; [14],0.0145 ± 0.0019
same,peptide microarray binding signal,[3]; [15],0.00981 ± 0.00045
same,peptide microarray binding signal,[4]; [14],0.0143 ± 0.0024
same,peptide microarray binding signal,[4]; [15],0.0104 ± 0.00022
KRHRKVLRDNIQG [H4 16-28 K R H R K V L Rme D N I Q G],peptide microarray binding signal,"[1]; peptide modifications: H4R23me1, binder concentration: 500 nM",0.000143 ± 4.6e-06
same,peptide microarray binding signal,"[2]; peptide modifications: H4R23me1, binder concentration: 100 nM",0.000354 ± 4.1e-06
same,peptide microarray binding signal,[3]; [16],0.000132 ± 1.5e-06
same,peptide microarray binding signal,[4]; [16],1.51e-05 ± 1.7e-07
KRHRKVLRDNIQG [H4 16-28 K R H Rme2a K V L R D N I Q G],peptide microarray binding signal,"[1]; peptide modifications: H4R19me2a, binder concentration: 500 nM",4.76e-05 ± 5.2e-07
same,peptide microarray binding signal,"[2]; peptide modifications: H4R19me2a, binder concentration: 100 nM",0.000213 ± 2.5e-06
same,peptide microarray binding signal,[3]; [17],5.66e-05
same,peptide microarray binding signal,[4]; [17],1.51e-05 ± 1.7e-07
KRHRKVLRDNIQG [H4 16-28 K R H Rme2s Kme V L R D N I Q G],peptide microarray binding signal,"[1]; peptide modifications: H4R19me2s H4K20me1, binder concentration: 50 nM",0.00379 ± 5.5e-05
same,peptide microarray binding signal,"[1]; peptide modifications: H4R19me2s H4K20me1, binder concentration: 500 nM",0.00586 ± 0.00025
same,peptide microarray binding signal,"[2]; peptide modifications: H4R19me2s H4K20me1, binder concentration: 10 nM",0.0101 ± 0.00023
same,peptide microarray binding signal,"[2]; peptide modifications: H4R19me2s H4K20me1, binder concentration: 100 nM",0.0192 ± 0.00073
same,peptide microarray binding signal,[3]; [18],0.0013 ± 1.8e-05
same,peptide microarray binding signal,[3]; [19],0.002568 ± 2.3e-05
same,peptide microarray binding signal,[4]; [18],0.000831 ± 4.3e-05
same,peptide microarray binding signal,[4]; [19],0.001614 ± 1.6e-05
KRHRKVLRDNIQG [H4 16-28 K R H R K V L Rcit D N I Q G],peptide microarray binding signal,"[1]; peptide modifications: H4R23cit, binder concentration: 50 nM",0.00241 ± 3.7e-05
same,peptide microarray binding signal,"[1]; peptide modifications: H4R23cit, binder concentration: 500 nM",0.00457 ± 0.00023
same,peptide microarray binding signal,"[2]; peptide modifications: H4R23cit, binder concentration: 10 nM",0.00597 ± 0.00064
same,peptide microarray binding signal,"[2]; peptide modifications: H4R23cit, binder concentration: 100 nM",0.00291 ± 0.00024
same,peptide microarray binding signal,[3]; [20],0.000925 ± 1.6e-05
same,peptide microarray binding signal,[3]; [21],0.002 ± 0.00019
same,peptide microarray binding signal,[4]; [20],0.000544 ± 6.6e-05
same,peptide microarray binding signal,[4]; [21],0.00115
KRHRKVLRDNIQG [H4 16-28 K R H Rme Kme V L R D N I Q G],peptide microarray binding signal,"[1]; peptide modifications: H4R19me1 H4K20me1, binder concentration: 50 nM",0.00552 ± 0.00017
same,peptide microarray binding signal,"[1]; peptide modifications: H4R19me1 H4K20me1, binder concentration: 500 nM",0.01 ± 0.00041
same,peptide microarray binding signal,"[2]; peptide modifications: H4R19me1 H4K20me1, binder concentration: 10 nM",0.00961 ± 0.00044
same,peptide microarray binding signal,"[2]; peptide modifications: H4R19me1 H4K20me1, binder concentration: 100 nM",0.0145 ± 0.0033
same,peptide microarray binding signal,[3]; [22],0.0027 ± 0.00027
same,peptide microarray binding signal,[3]; [23],0.002511 ± 2.2e-05
same,peptide microarray binding signal,[4]; [22],0.00143 ± 4.1e-05
same,peptide microarray binding signal,[4]; [23],0.002133 ± 2e-05
